# Source: PubChem BioAssay (National Center for Advancing Translational Sciences (NCATS))
# D2 ag-1: Beta-Arrestin HTS for Positive Allosteric Modulators of the Human D2 Dopamine Receptor: Agonists; D(2) dopamine receptor (Homo sapiens), P14416; DiscoveRx PathHunter D2 beta-arrestin, luminescence, 90 min; 100% = 57 uM dopamine signal; activation, % (concentration not given with the values); 0.084% of 360,000 active; AID 624465, 2012; in the data active = activation above about 40%; inconclusive = between about 15% and that limit
# Target sequence (P14416 whole entry, looked up): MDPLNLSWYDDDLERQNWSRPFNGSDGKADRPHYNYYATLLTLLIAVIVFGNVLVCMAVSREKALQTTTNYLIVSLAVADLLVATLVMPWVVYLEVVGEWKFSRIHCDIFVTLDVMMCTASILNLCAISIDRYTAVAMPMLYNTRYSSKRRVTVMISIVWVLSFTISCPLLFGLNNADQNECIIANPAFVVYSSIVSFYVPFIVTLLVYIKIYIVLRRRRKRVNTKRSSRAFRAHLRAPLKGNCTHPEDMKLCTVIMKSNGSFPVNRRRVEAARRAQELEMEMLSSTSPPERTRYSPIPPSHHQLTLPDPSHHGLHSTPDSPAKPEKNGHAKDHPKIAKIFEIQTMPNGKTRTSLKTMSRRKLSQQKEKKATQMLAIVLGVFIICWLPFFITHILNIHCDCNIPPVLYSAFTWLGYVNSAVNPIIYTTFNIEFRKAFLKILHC
#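 DiscoveRx PathHunter D2 beta-arrestin cells (2,100/well) attached overnight, then compound-stimulated 90 min at 37 C in HBSS/10 mM HEPES/0.1% Tween-20 buffer; beta-galactosidase complementation read by luminescence after 1 h at ambient temperature. Dopamine 57 uM final (EC100) as control.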
# D2 ag-2: HTS Assay for Allosteric Agonists of the Human D2 Dopamine Receptor: Primary Screen for Agonists; HEK293 T-REx D2 cells, calcium flux agonist mode; activation, % at 2 µM; 0.53% of 340,000 active;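 active = activation over 3 SD above normal in the single-dose calcium agonist read, cut at about 30% in these data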
#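 HEK293 Trex D2 cells, tetracycline-induced, o/n 30 C 5% CO2; no-wash Ca dye, RT 30–90 min; 10-cycle baseline, 23 nl cpd added, kinetic Ca read 180 s; agonist hits = positive Ca response.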
# D2 PAM-1: Beta-Arrestin HTS for Positive Allosteric Modulators of the Human D2 Dopamine Receptor: Potentiators | D(2) dopamine receptor (Homo sapiens), P14416 | DiscoveRx D2 beta-arrestin cells, luminescence, 90 min; 100% = 57 uM dopamine signal | potentiation, % (concentration not given with the values) | 0.23% of 360,000 active; in the data active = potentiation above about 50%; inconclusive = mostly about 30% to 49%
#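 D2 cells co-treated with compound plus 50 nM dopamine (EC20) for 90 min at 37 deg C to detect potentiation. Beta-arrestin recruitment was read as enzyme-fragment luminescence after 1 h at ambient temperature. Full response was set by 57 uM dopamine.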
# D2 antag: HTS Assay for Allosteric Antagonists of the Human D2 Dopamine Receptor: Primary Screen for Antagonists. D(2) dopamine receptor (Homo sapiens), P14416. HEK293 TREx D2 cells, calcium flux, dopamine EC80. inhibition, % at 10 µM. 2% of 340,000 active. AID 485344, 2010; in the data active = inhibition above about 30%; inactive = below that, where a call was filed
#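 Tetracycline-induced HEK293 T-REx cells expressing D2 force-coupled to calcium signalling were dye-loaded, exposed to compound for 180 s, then challenged with an EC80 of dopamine; calcium flux was followed kinetically for a further 180 s.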
# D2 PAM-2: HTS Assay for Positive Allosteric Modulators of the Human D2 Dopamine Receptor: Primary Screen for Potentiators; HEK293 T-REx D2, calcium flux, EC20 dopamine potentiation; potentiation, % at 10 µM; 0.34% of 340,000 active; AID 485347, 2010;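 active = potentiation over 3 SD above the plate norm, cut at about 30% in these data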
#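 Potentiation of an EC20 dopamine calcium response measured kinetically over 180 s, after a preceding 180 s compound-only read flagging agonists. Cells: inducible Hek293 Trex D2 line, 4000/well, cultured overnight at 30 C before dye loading.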
# A number is an active result; . = inactive; ? = inconclusive; / = no result shown. Hits are enriched below; roughly 2.4% of the tested compounds scored in any of these assays.
SMILES,D2 ag-1,D2 ag-2,D2 PAM-1,D2 antag,D2 PAM-2
CC(=O)Nc1cc(C(=O)NCc2ccc(F)cc2)ccc1Sc1ccc(C)cc1,/,.,/,/,.
O=C(CCc1ccc(Oc2cc([N+](=O)[O-])cc([N+](=O)[O-])c2)cc1)N1CCCCCC1,?,.,75,37,.
Cn1c(=O)c2c(-c3ccccc3)n3c(c2n(C)c1=O)C(c1cccc([N+](=O)[O-])c1)Nc1ccccc1-3 (centres undefined),/,.,/,/,.
Cc1ccc(OC(=O)COc2ccccc2C)cc1,.,.,.,.,.
Cc1ccc(S(=O)(=O)NCC(=O)OC(C)C(=O)c2ccccc2)cc1 (centres undefined),.,.,.,31,.
Cc1ccc(C2C(C(=O)c3cccs3)=C(O)C(=O)N2c2nnc(C)s2)cc1 (centres undefined),.,39.8,.,.,.
Cc1ccc(N(C(=O)c2snc(C(N)=O)c2N)C(C(=O)NCC2CCCO2)c2ccc(C)o2)c(C)c1 (centres undefined),.,.,.,.,.
COc1ccc(-c2cc(C(=O)Nc3c(Cl)cccc3Cl)no2)cc1OC,/,.,/,/,.
O=C(/C=C/c1cccc(Br)c1)NC1CCN(Cc2ccccc2)CC1,.,.,.,72,.
O=C(CSc1ccccn1)Nc1nonc1[N+](=O)[O-],63.4,.,.,.,.
NNC(=O)CN1C(c2cccc(Cl)c2)=Nc2ccc(Br)cc2C1c1ccccc1 (centres undefined),.,.,.,33.9,.
CC(C)C(C)(C#N)NC(=O)CSc1ncnc2sc(-c3ccccc3)cc12 (centres undefined),.,.,.,31,.
COc1ccc(NC2=NCCCCC2)cc1,.,.,.,.,.
Cc1cc(C)c2[nH]c(=O)c(C(c3nnnn3CC3CCCO3)N3CCC(C)CC3)cc2c1 (centres undefined),.,.,.,37,.
CN(C)c1ccc(S(=O)(=O)NCC(=O)NCCC2=CCCCC2)cc1[N+](=O)[O-],.,.,.,31,.
O=C(C1CCC(Cn2c(=O)c3sccc3n(Cc3ccccc3)c2=O)CC1)N1CCCCC1 (centres undefined),/,.,/,/,.
COc1ccc(CN2C3CCCC2CC(NC(=O)Nc2ccccc2)C3)cc1 (centres undefined),.,.,.,80.2,.
Cc1ccc(C)c(N2CCN(CC3CCCCC3)CC2)c1,.,.,.,62,.
COc1ccc(C2=NN(C(=O)CSc3nc(=O)n4cccc(C)c4n3)C(c3ccc(C)cc3)C2)cc1 (centres undefined),.,.,.,34.4,.
COc1ccc(CN2CCN(c3ccc(F)cc3)CC2)c(OC)c1OC,.,.,.,33.3,.
CC(C)Oc1ccc(C2c3c(oc4ccccc4c3=O)C(=O)N2CCCN2CCOCC2)cc1 (centres undefined),.,.,.,.,.
O=C1CC(N2CCC(C(=O)N3CCCCC3)CC2)C(=O)N1 (centres undefined),.,.,.,38,/
COc1ccc(N2CCN(Cc3cc(=O)c(OCC(=O)Nc4ccccc4)co3)CC2)cc1,.,.,.,.,.
CCC(=O)Nc1cc2c3c(c1)CCN3C(=O)CC2,.,.,.,32.9,.
CCCCn1c(N)c(N(CCC(C)C)C(=O)c2cccc(S(=O)(=O)N3CCN(C)CC3)c2)c(=O)[nH]c1=O,.,.,.,34.0,.
SMILES,D2 ag-1,D2 ag-2,D2 PAM-1,D2 antag,D2 PAM-2
OCCOCCN1CCN(C(c2ccccc2)c2ccc(Cl)cc2)CC1 (centres undefined),.,.,.,72,.
Cc1cc(-c2ccc(C(C)C)c(S(=O)(=O)Nc3ccccn3)c2)on1,.,.,.,31.2,.
O=C(CSc1nc2c(c(=O)[nH]1)CN(Cc1ccc(F)cc1)CC2)Nc1cccc(C(F)(F)F)c1,/,.,/,/,/
Clc1ccc(Cl)c(OCCCCN2CCCCC2)c1,.,.,.,86,.
CC(=O)CSc1nnc2cc(C)c3cc(C)cc(C)c3n12,/,.,/,/,.
O=C(CSc1oc(-c2ccccc2)nc1S(=O)(=O)c1ccc(Br)cc1)c1ccccc1,/,.,/,/,/
O=C1C(Cl)=C(NCc2cccnc2)C(=O)c2ccccc21,?,.,.,34,.
